This is a sample that favours compounds with a hit; in the whole collection about 3.8% have one here.
HT1080 IDH1KD tx: toxicity to HT-1080 IDH1 knockdown cells (counter line) | HT-1080 IDH1 knockdown viability, ATP luminescence, 48 h | Potency, µM (highest dose often 46.1 µM), usual class: cytotoxic | 360,000 tested, 2% active
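Assay cells: HT-1080 with IDH1 knockdown, 750 per well, RPMI/5% FBS. Exposure: 48 h at 37 °C following 2 h pre-incubation. Read: CellTiter-Glo luminescence; fitted concentration-response, curve class assigned.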
ATXN2 expr inh: ATXN2 expression inhibition | HEK-293 ATXN2-luciferase reporter, luminescence, 24 h | Potency, µM (top dose mostly 57 µM), most hits filed as inhibitors | 360,000 tested, 0.72% active | AID 1745845; also: nearly all actives have a fitted effect of over 55% in size
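qHTS (up to 57 uM final) was run with 24 h compound exposure of reporter cells at 37 °C. Each well was multiplexed: SteadyGlo luminescence measured ATXN2-luciferase expression after a fluorogenic Gly-Phe-AFC viability readout (25 uM final).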
ATXN viability: reduces viability in counter-screen for ATXN expression inhibitors; S2 cells (HEK-293 line with an ATXN2-luciferase reporter) viability, CellTiter-Fluor protease fluorescence, 24 h; AID 651635; Potency, µM (highest dose often 56.7 µM), hits mostly cytotoxic; 400,000 tested, 0.49% active; also: nearly all actives have a fitted effect of over 40% in size
TGFb inhibitor: TGF-b pathway inhibition | HepG2 CAGA-GFP TGF-b/SMAD3 reporter, GFP fluorescence, 18 h; TGF-beta stimulated, 500 pg/mL final | Potency, µM (doses to about 46.1 µM), hits mostly inhibitors | 410,000 tested, 1.2% active | AID 588855; also: nearly all actives have a fitted effect of over 65% in size
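GFP signal (ex488/em500-530) from TGF-beta-stimulated HEPG2 CAGA-GFP cells, 500 pg/mL final, 18 h at 37 degrees C in DMEM plus 1% FBS, normalized to unstimulated and DMSO-stimulated controls.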
HepG2 tox: HepG2 cytotoxicity, counter-screen for TGF-b inhibitors; 410,000 tested, 0.76% active; HepG2 CAGA-GFP viability, ATP luminescence, 18 h; AID 588856; Potency, µM (titrated, usually from 46.1 µM), actives largely listed as cytotoxic
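HepG2 CAGA-GFP cells (1000/well, DMEM with 1% FBS) received compound, then TGF-beta at 500 pg/mL final, and were incubated 18 hours at 37 degrees C. Viability was read by CellTiter-Glo luminescence. Media-only wells were set as complete cell-killing and DMSO as no toxicity.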
HT1080-NT tox: kills 2HG-producing HT-1080-NT fibrosarcoma cells; HT-1080-NT fibrosarcoma viability, CellTiter-Glo ATP luminescence, 48 h; Potency, µM (series often up to 46.1 µM), actives largely listed as cytotoxic; 360,000 tested, 1.6% active;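 also: NT is the 2HG producing partner of a matched IDH1 knockdown line; nearly all actives have a fitted effect of over 55% in size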
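A 48-hour cytotoxicity screen used HT-1080-NT cells plated 2 hours before compound delivery. ATP-based CellTiter-Glo luminescence measured viability, normalized to DMSO and no-cell controls.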
Of the large screens only hits and unclear results are named; the others gave an inactive call. Calls follow the shape of the dose curve; as a rule, active = well fitted curve in the direction sought with a large enough effect; inconclusive = small, poorly fitted or top-dose-only effect, or another doubt; inactive = no such curve, though single readings can be large; an effect the other way counts as inactive or inconclusive.

CCNC(=O)c1sc2ncnc(NCCCN3CCOCC3)c2c1C	none (no result: HT1080 IDH1KD tx, ATXN2 expr inh, TGFb inhibitor, HepG2 tox, HT1080-NT tox)
CCS(=O)(=O)CCSc1nc2ccccc2s1	none
COc1ccc2c(c1)c(C1=C(c3c[nH]c4ccccc34)C(=O)NC1=O)cn2CCCN(C)C	ATXN2 expr inh 22µM (no result: HT1080 IDH1KD tx, ATXN viability, TGFb inhibitor, HepG2 tox, HT1080-NT tox)
COc1ccc2c(c1)-c1nc(-n3ncc(C(=O)NCC4CCCN(C)C4)c3C3CC3)ncc1CC2 (stereo not drawn)	none (no result: HT1080 IDH1KD tx, ATXN2 expr inh, TGFb inhibitor, HepG2 tox, HT1080-NT tox)
Cc1ccc(S(=O)(=O)NCC(=O)NCc2ccncc2)cc1	none
O=c1c2cc(Cl)ccc2[nH]c(=S)n1Cc1ccco1	HT1080 IDH1KD tx 11.2µM, HT1080-NT tox 7.94µM
Cc1cc2nc(-c3ccc(SCC(=O)N4CCc5ccccc54)nc3)[nH]c2cc1C	ATXN2 expr inh inconclusive, ATXN viability 18µM, TGFb inhibitor inconclusive
Nc1cc(S(=O)(=O)Nc2ccc(Br)cc2)ccc1Cl	HT1080 IDH1KD tx inconclusive, TGFb inhibitor inconclusive, HepG2 tox 11µM
COc1ccc2c(c1)C(=O)CC2	none (no result: HT1080 IDH1KD tx, ATXN2 expr inh, ATXN viability, HT1080-NT tox)
COc1ccc2nc3c(cc2c1)c(NC(=O)c1cccs1)nn3CC(C)C	HT1080 IDH1KD tx 13µM, TGFb inhibitor inconclusive, HT1080-NT tox inconclusive
O=C(c1ccc2c(=O)n(CCc3ccccc3)c(=O)[nH]c2c1)N1CCN(C(=O)c2ccco2)CC1	none (no result: ATXN2 expr inh, ATXN viability, TGFb inhibitor, HepG2 tox)
CCOc1ccc(NC(=O)CSc2cn(CC(=O)N3CCOCC3)c3ccccc23)cc1	none (no result: HT1080 IDH1KD tx, ATXN2 expr inh, ATXN viability, HT1080-NT tox)
COc1ccccc1-c1noc(CCCC(=O)Nc2cc(C)ccc2C)n1	none (no result: HT1080 IDH1KD tx, ATXN2 expr inh, ATXN viability, HT1080-NT tox)
COc1ccccc1CNC(=O)C(CC(C)C)N1Cc2ccccc2C1=O (stereo not drawn)	none (no result: HT1080 IDH1KD tx, ATXN2 expr inh, ATXN viability, HT1080-NT tox)
CCn1c(-c2ccccc2F)nc2cc(NC(C)=O)cc(C(=O)N(C)Cc3ccccn3)c21	none (no result: HT1080 IDH1KD tx, ATXN2 expr inh, TGFb inhibitor, HepG2 tox, HT1080-NT tox)
O=C(Cn1nc(C(F)(F)F)c2c1CCCC2)Nc1ccc(F)c(Cl)c1	ATXN2 expr inh inconclusive, ATXN viability inconclusive, TGFb inhibitor 11.2µM (no result: HT1080 IDH1KD tx, HT1080-NT tox)
O=c1oc2ccccc2cc1-c1cn2ccccc2n1	HT1080 IDH1KD tx 23µM, ATXN2 expr inh inconclusive, HT1080-NT tox 26µM
Cc1ccc(NS(=O)(=O)c2ccc(-c3cc(C)no3)cc2)c(C)c1	TGFb inhibitor 13µM (no result: HT1080 IDH1KD tx, ATXN2 expr inh, ATXN viability, HT1080-NT tox)
COc1ccc(-n2c(CNc3ccc(C)cc3)nnc2SCC(=O)Nc2nc(-c3ccccc3)cs2)cc1	ATXN2 expr inh 18µM, ATXN viability 22µM
Cc1cc(-c2ccc(S(=O)(=O)Nc3ccc(Cl)cc3)cc2)on1	none (no result: HT1080 IDH1KD tx, ATXN2 expr inh, ATXN viability, HT1080-NT tox)
Cc1ccc(/C=N/Nc2cccc(C(=O)O)c2)s1	ATXN2 expr inh inconclusive
Cc1ccccc1C(=O)Nc1cccc(C(=O)OCc2cc(=O)n3c(C)csc3n2)c1	none (no result: HT1080 IDH1KD tx, ATXN2 expr inh, ATXN viability, HT1080-NT tox)
COc1ccccc1-c1nnc(Nc2nc3c(OC)cccc3s2)o1	HT1080 IDH1KD tx 0.46µM, ATXN viability inconclusive, TGFb inhibitor inconclusive, HT1080-NT tox 0.92µM
O=c1[nH]c2ccc(Cl)cc2c(=O)n1Cc1ccco1	none
CC(C)(C)c1ccc(S(=O)(=O)N2CCC(O)(c3ccc(Cl)cc3)CC2)cc1	ATXN viability inconclusive, TGFb inhibitor 12.6µM, HT1080-NT tox inconclusive (no result: ATXN2 expr inh)
CCOC(=O)c1cc(-c2ccc(OC)cc2)n(CCC(=O)Nc2ccccc2OC)c1C	ATXN2 expr inh inconclusive, ATXN viability inconclusive (no result: HT1080 IDH1KD tx, HT1080-NT tox)
O=C(Nc1ccc(F)cc1)c1nn(-c2ccccc2)c(=O)cc1Cl	HT1080 IDH1KD tx 21µM, ATXN2 expr inh inconclusive, ATXN viability inconclusive, TGFb inhibitor inconclusive, HT1080-NT tox 18µM
